In PubChem BioAssay (NCI) one finds growth data, which are given here for 13 compounds.

Assay in all cases: NCI-60 one-dose screen, 48 h (100 = growth as untreated, 0 = no growth, -100 = all killed)
What all share (settings): 10 µM unless noted

In experiment [1] the test system is HCT-15 colon.
Experiment [2] concerns HT29 colon.
Experiment [3] concerns SNB-75 CNS.
In experiment [4] the test system is SNB-19 CNS.
Experiment [5] concerns U251 CNS.
Experiment [6] concerns PC-3 prostate.
Experiment [7] relates to SK-MEL-5 melanoma.
Experiment [8] deals with UACC-62 melanoma.
Experiment [9] has as its system LOX IMVI melanoma.
Experiment [10] has as its system SK-MEL-28 melanoma.

About 83,000 compounds went through this panel and 20% of them were active in at least one assay; those are over-represented in the sample as a whole.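 Results are percent growth after 48 hours of single-concentration exposure. 100 means growth as in untreated cells, lower positive values show inhibition; negative values down to -100 show cell death.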 A number with no mark means an inactive call. Calls of active or inactive are those of the source. How the source made its calls: active means growth percent below 10; inactive means the rest.

As for `CNC(=O)c1cc(Oc2ccc3nc(Nc4cc(Cl)cc(Cl)c4)ccc3c2)ccn1`, the growth in experiment [1] is 41.4%; in [2], 15.3%; in experiment [3] it was 70.2%; in experiment [4] it was 75.2%; in experiment [5], 58.2%; in [6], 40.3%. In addition, the growth in experiment [7] was 51.8%; in experiment [8], 44.7%; in [9] it was 45.9%; in experiment [10] it was 61.4%.
Turning to `Cc1c(C(=O)O[C@H]2[C@@H]3[C@H](C)CC[C@H]3[C@]3(C)O[C@@]2(C2CCCCC2)C[C@H]3OC(=O)CO)ccc2ccccc12`, the growth in experiment [1] was 14.2%; in experiment [2], -4.24% (active); in [3], 82.6%; in experiment [4], 60.8%; in [5], 4.41% (active); in [6], 9.25% (active). The growth in experiment [7] is 68.6%; in experiment [8] it was 61.3%; in experiment [10] it was 59.7%.
Regarding `COc1ccc(-c2cc(-c3cc(OC)ccc3OC)[nH]c(=O)c2C#N)cc1`, the growth in experiment [1] is 62.8%; in experiment [2], 38.1%; in experiment [3] it was 56.4%; in [4], 68.1%; in experiment [5], 39.5%; in [6], 72.6%. In addition, the growth in experiment [7] is 40.1%; in experiment [8], 47.7%; in experiment [9], 44.6%; in experiment [10], 74.8%.
Turning to `COc1cc2c(c(OC)c1OC)C(=O)/C(=C/c1cc(C)c(O)c(C)c1)S2`, the growth in [1] is 25.4%; in experiment [2], 82.4%; in [3] it was 4.46% (active); in experiment [4] it was 39.2%; in experiment [5] it was 33%; in experiment [6], 30.9%. Also, the growth is 4.33% (active) in experiment [7], 50.8% in experiment [8], 26.4% in experiment [9] and 59.3% in experiment [10].
As to `Cn1c(NCCc2ccc(O)c(O)c2)nc2c1c(=O)n(Cc1ccc(Cl)cc1)c(=O)n2C`, the growth in experiment [1] was 40.7%; in [2], 101%; in [3] it was 57.1%; in experiment [4] it was 93%; in [5] it was 104%; in [6], 60%. The results for the growth in experiment [7], in experiment [8] and in experiment [10] were 75.3%, 82.7% and 86%, respectively.
As to `CCOC(=O)c1c2c(c(C)n1C)-c1nn(Cc3ccc(OC)cc3)cc1CC2`, the growth in [1] is 83.9%; in experiment [2], 79.1%; in [3] it was 103%; in experiment [4], 95.2%; in experiment [5] it was 96.4%; in experiment [6], 66.3%. Besides, the growth is 69.6% in experiment [7], 68.9% in [8], 84.5% in experiment [9] and 119% in experiment [10].
In the case of `O=C(c1ccccc1)c1ccc(N2C(=O)C3C4c5ccccc5C(/C=C/C(=O)c5ccccn5)(c5ccccc54)C3C2=O)cc1` (stereo not given), the growth is -21.7% (active) in experiment [1]; 9.38% (active) in [2]; 46.7% in [3]; 28.2% in experiment [4]; 2.15% (active) in experiment [5]; 28.4% in [6]. In addition, the growth in experiment [7] is 49.7%; in experiment [8] it was 21%; in experiment [9], -76.6% (active); in experiment [10] it was 13.4%.
For `O=C1NN(C(=O)c2ccc(O)cc2)C(c2ccccc2)=N/C1=C\c1cn(-c2ccccc2)nc1-c1ccccc1`, the growth was 103% in [1]; 95.1% in [2]; 77.4% in [3]; 92.5% in experiment [4]; 96.2% in experiment [5]; 104% in experiment [6]. In addition, the growth is 98.7% in experiment [7], 92.9% in [8] and 101% in experiment [10].
With `O=C(NC(=S)Nc1ccc(-c2nc3ccccc3[nH]2)cc1)c1ccc2ccccc2c1`, the growth in [1] was 29.2%; in experiment [2], 21.8%; in experiment [3] it was -62.4% (active); in [4], 66.2%; in experiment [5], 13.9%; in [6], 22.8%. Also, the growth was 14.7% in experiment [7], 34.1% in [8], -45.8% (active) in experiment [9] and 40.5% in [10].
Regarding `COc1ccc2c(c1)/C(=C\c1sc(=S)[nH]c1O)C(C(=O)O)=N2`, the growth is 100% in [1]; 104% in experiment [2]; 84.6% in experiment [3]; 100% in [4]; 98.3% in experiment [5]; 99.4% in experiment [6]. Also, the growth in [7] is 101%; in experiment [8] it was 91.4%; in experiment [9] it was 96.6%; in experiment [10], 111%.
With `CCCCNCC(=O)Nc1ccc(C(=O)OCC)cc1`, the growth is 91.5% in experiment [1]; 86.7% in experiment [2]; 108% in [3]; 103% in experiment [4]; 101% in experiment [5]; 71.8% in experiment [6]. Also, the growth was 101% in experiment [7], 95.3% in experiment [8], 103% in experiment [9] and 115% in [10].
In the case of `COc1ccc(Oc2nc(Nc3ccc(N4CCOCC4)nc3)ncc2NC(=O)c2cc(OC)cc(OC)c2)cc1`, the growth was 52.9% in experiment [1]; 77.8% in experiment [2]; 70.6% in experiment [3]; 80.6% in [4]; 84.2% in [5]; 67.9% in [6]. In addition, the results for the growth in experiment [7], in experiment [8] and in experiment [10] were 70.9%, 69.3% and 79.8%, respectively.
Regarding `Cc1cc(Cl)nc(N(CCCNc2ccnc3cc(Cl)ccc23)Cc2ccccn2)n1`, the growth was 35.2% in experiment [1]; 10.2% in experiment [2]; 64.1% in experiment [3]; 66.5% in [4]; 43.9% in experiment [5]; 54.2% in experiment [6]. The figures for the growth in experiment [7], in experiment [8] and in experiment [10] were 34.1%, 55.9% and 68%, respectively.
